According to PubChem BioAssay AID1159580 (chemical genetic matrix, 2015):
Among all 5,500 compounds or so, about 2,000 (36%) were called active. About 18% were inconclusive and are not listed. This is one part of the list. Values without a mark were called inactive. Rule as the data show it: active = normalized growth mostly below about 0.91 (no sharp cut-off); inconclusive = no clear call, values can overlap the other calls; inactive = mostly above about 0.92.

Experiment: chemical genetic growth profiling, strain panel (AID 1159580);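 also: tested at 20 µM; growth read once vehicle control cultures reached saturation at 30 °C; 1 = growth at the plate median or of vehicle wells; lower values mean less growth of the strain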
Details: growth OD

O=C1C=C(O)c2ccccc2C1=O
normalized growth (S. cerevisiae deletion strains, locus YJR043C, strain POL32, stronger effect = lower value): 1.01 | normalized growth (S. cerevisiae deletion strains, locus YJR066W, strain TOR1, stronger effect = lower value): 0.825 (active) | normalized growth (S. cerevisiae deletion strains, locus YKL009W, strain mrt4, stronger effect = lower value): 1.04 | normalized growth (S. cerevisiae deletion strains, locus YKL068W, stronger effect = lower value): 0.942 | normalized growth (S. cerevisiae deletion strains, locus YKL085W, strain MDH1 (second series), stronger effect = lower value): 0.947 | normalized growth (S. cerevisiae deletion strains, locus YKL085W, strain MDH1, stronger effect = lower value): 0.947 | normalized growth (S. cerevisiae deletion strains, locus YKL160W, strain elf1, stronger effect = lower value): 0.912 | normalized growth (S. cerevisiae deletion strains, locus YKR001C, strain vps1, stronger effect = lower value): 0.9 | normalized growth (S. cerevisiae deletion strains, locus YKR026C, strain gcn3, stronger effect = lower value): 0.919 (active) | normalized growth (S. cerevisiae deletion strains, locus YKR091W, strain srl3, stronger effect = lower value): 0.961 | normalized growth (S. cerevisiae deletion strains, locus YLL001W, strain dnm1, stronger effect = lower value): 0.937 | normalized growth (S. cerevisiae deletion strains, locus YLL026W, stronger effect = lower value): 0.952 | normalized growth (S. cerevisiae deletion strains, locus YLL041C, strain sdh2, stronger effect = lower value): 0.939 | normalized growth (S. cerevisiae deletion strains, locus YLR027C, strain aat2, stronger effect = lower value): 0.935 | normalized growth (S. cerevisiae deletion strains, locus YLR039C, strain RIC1, stronger effect = lower value): 0.71 | normalized growth (S. cerevisiae deletion strains, locus YLR058C, strain SHM2, stronger effect = lower value): 0.949 | normalized growth (S. cerevisiae deletion strains, locus YLR102C, strain apc9, stronger effect = lower value): 0.982 | normalized growth (S. cerevisiae deletion strains, locus YLR113W, strain HOG1, stronger effect = lower value): 0.867 | normalized growth (S. cerevisiae deletion strains, locus YLR221C, strain rsa3, stronger effect = lower value): 0.925 | normalized growth (S. cerevisiae deletion strains, locus YLR258W, strain gsy2, stronger effect = lower value): 0.944 | normalized growth (S. cerevisiae deletion strains, locus YLR262C, strain YPT6 (second series), stronger effect = lower value): 0.738 (active) | normalized growth (S. cerevisiae deletion strains, locus YLR262C, strain YPT6, stronger effect = lower value): 0.82 | normalized growth (S. cerevisiae deletion strains, locus YLR268W, strain sec22, stronger effect = lower value): 0.923 | normalized growth (S. cerevisiae deletion strains, locus YLR320W, strain mms22, stronger effect = lower value): 0.949 | normalized growth (S. cerevisiae deletion strains, locus YLR330W, strain CHS5, stronger effect = lower value): 0.959 | normalized growth (S. cerevisiae deletion strains, locus YLR342W, strain FKS1 (second series), stronger effect = lower value): 1.04 | normalized growth (S. cerevisiae deletion strains, locus YLR342W, strain FKS1, stronger effect = lower value): 0.948 | normalized growth (S. cerevisiae deletion strains, locus YLR357W, strain rsc2, stronger effect = lower value): 0.932 | normalized growth (S. cerevisiae deletion strains, locus YLR370C, strain arc18, stronger effect = lower value): 0.941 | normalized growth (S. cerevisiae deletion strains, locus YLR371W, strain rom2, stronger effect = lower value): 0.966 | normalized growth (S. cerevisiae deletion strains, locus YLR384C, strain iki3, stronger effect = lower value): 0.971 | normalized growth (S. cerevisiae deletion strains, locus YLR418C, strain cdc73, stronger effect = lower value): 0.894 | normalized growth (S. cerevisiae deletion strains, locus YML016C, strain PPZ1, stronger effect = lower value): 0.956 | normalized growth (S. cerevisiae deletion strains, locus YML032C, strain rad52, stronger effect = lower value): 0.907 | normalized growth (S. cerevisiae deletion strains, locus YML120C, strain ndi1, stronger effect = lower value): 0.93 | normalized growth (S. cerevisiae deletion strains, locus YML124C, strain tub3, stronger effect = lower value): 0.964 | normalized growth (S. cerevisiae deletion strains, locus YMR058W, strain fet3, stronger effect = lower value): 0.872 (active) | normalized growth (S. cerevisiae deletion strains, locus YMR078C, strain ctf18, stronger effect = lower value): 0.989 | normalized growth (S. cerevisiae deletion strains, locus YMR125W, strain sto1, stronger effect = lower value): 0.954 | normalized growth (S. cerevisiae deletion strains, locus YMR129W, stronger effect = lower value): 0.937 | normalized growth (S. cerevisiae deletion strains, locus YMR205C, strain PFK2, stronger effect = lower value): 0.994 | normalized growth (S. cerevisiae deletion strains, locus YMR223W, strain ubp8, stronger effect = lower value): 0.944 | normalized growth (S. cerevisiae deletion strains, locus YMR231W, strain pep5, stronger effect = lower value): 0.919 (active) | normalized growth (S. cerevisiae deletion strains, locus YMR307W, strain GAS1, stronger effect = lower value): 0.863 | normalized growth (S. cerevisiae deletion strains, locus YNL067W, strain RPL9B, stronger effect = lower value): 0.966 | normalized growth (S. cerevisiae deletion strains, locus YNL071W, strain lat1, stronger effect = lower value): 0.945 | normalized growth (S. cerevisiae deletion strains, locus YNL128W, strain TEP1, stronger effect = lower value): 0.974 | normalized growth (S. cerevisiae deletion strains, locus YNL183C, strain NPR1, stronger effect = lower value): 0.884 | normalized growth (S. cerevisiae deletion strains, locus YNL209W, strain ssb2, stronger effect = lower value): 0.941 | normalized growth (S. cerevisiae deletion strains, locus YNL233W, strain BNI4, stronger effect = lower value): 0.978 | normalized growth (S. cerevisiae deletion strains, locus YNL248C, strain rpa49, stronger effect = lower value): 0.951 | normalized growth (S. cerevisiae deletion strains, locus YNL250W, strain rad50, stronger effect = lower value): 0.953 | normalized growth (S. cerevisiae deletion strains, locus YNL271C, strain bni1, stronger effect = lower value): 0.941 | normalized growth (S. cerevisiae deletion strains, locus YNL298W, strain CLA4, stronger effect = lower value): 0.968 | normalized growth (S. cerevisiae deletion strains, locus YNL307C, strain MCK1, stronger effect = lower value): 0.968 | normalized growth (S. cerevisiae deletion strains, locus YNL322C, strain KRE1 (second series), stronger effect = lower value): 0.944 | normalized growth (S. cerevisiae deletion strains, locus YNL322C, strain KRE1, stronger effect = lower value): 0.971 | normalized growth (S. cerevisiae deletion strains, locus YNR049C, strain mso1, stronger effect = lower value): 0.958 | normalized growth (S. cerevisiae deletion strains, locus YNR052C, strain pop2, stronger effect = lower value): 0.941 | normalized growth (S. cerevisiae deletion strains, locus YOL006C, strain TOP1, stronger effect = lower value): 0.865 | normalized growth (S. cerevisiae deletion strains, locus YOL012C, strain htz1): 0.668 | normalized growth (S. cerevisiae deletion strains, locus YOL147C, strain pex11, stronger effect = lower value): 0.955 | normalized growth (S. cerevisiae deletion strains, locus YOR001W, strain rrp6, stronger effect = lower value): 0.931 | normalized growth (S. cerevisiae deletion strains, locus YOR061W, strain CKA2, stronger effect = lower value): 0.979 | normalized growth (S. cerevisiae deletion strains, locus YOR069W, strain VPS5, stronger effect = lower value): 0.971 | normalized growth (S. cerevisiae deletion strains, locus YOR070C, strain gyp1, stronger effect = lower value): 0.956 | normalized growth (S. cerevisiae deletion strains, locus YOR080W, strain dia2, stronger effect = lower value): 0.951 | normalized growth (S. cerevisiae deletion strains, locus YOR083W, strain WHI5, stronger effect = lower value): 0.904 | normalized growth (S. cerevisiae deletion strains, locus YOR106W, strain vam3, stronger effect = lower value): 0.863 (active) | normalized growth (S. cerevisiae deletion strains, locus YOR136W, strain idh2, stronger effect = lower value): 0.952 | normalized growth (S. cerevisiae deletion strains, locus YOR144C, strain elg1, stronger effect = lower value): 0.966 | normalized growth (S. cerevisiae deletion strains, locus YOR184W, strain ser1, stronger effect = lower value): 0.918 | normalized growth (S. cerevisiae deletion strains, locus YOR231W, strain MKK1, stronger effect = lower value): 0.797 (active) | normalized growth (S. cerevisiae deletion strains, locus YOR265W, strain rbl2, stronger effect = lower value): 0.944 | normalized growth (S. cerevisiae deletion strains, locus YOR270C, strain vph1, stronger effect = lower value): 0.846 | normalized growth (S. cerevisiae deletion strains, locus YOR290C, strain snf2, stronger effect = lower value): 0.902 | normalized growth (S. cerevisiae deletion strains, locus YOR316C, strain cot1, stronger effect = lower value): 0.98 | normalized growth (S. cerevisiae deletion strains, locus YPL051W, strain arl3, stronger effect = lower value): 0.873 (active) | normalized growth (S. cerevisiae deletion strains, locus YPL078C, strain atp4, stronger effect = lower value): 0.897 | normalized growth (S. cerevisiae deletion strains, locus YPL106C, strain sse1, stronger effect = lower value): 0.866 | normalized growth (S. cerevisiae deletion strains, locus YPL240C, strain hsp82, stronger effect = lower value): 0.918 (active) | normalized growth (S. cerevisiae deletion strains, locus YPL241C, strain CIN2, stronger effect = lower value): 0.967 | normalized growth (S. cerevisiae deletion strains, locus YPL256C, strain CLN2, stronger effect = lower value): 0.818 (active) | normalized growth (S. cerevisiae deletion strains, locus YPR119W, strain clb2, stronger effect = lower value): 0.966 | normalized growth (S. cerevisiae deletion strains, locus YPR141C, strain kar3, stronger effect = lower value): 0.948 | normalized growth (S. cerevisiae deletion strains, locus YPR163C, strain tif3, stronger effect = lower value): 0.995 | normalized growth (S. cerevisiae deletion strains, locus YPR167C, strain met16, stronger effect = lower value): 0.956 | normalized growth (S. cerevisiae deletion strains, strain wtn01, stronger effect = lower value): 0.967 | normalized growth (S. cerevisiae strains, strain wild type, stronger effect = lower value): 0.978
